{"source": "ChEMBL document CHEMBL1157539", "about": "“Thousands of chemical starting points for antimalarial lead identification” (Nature, 2010)", "note": "Several values for one entry are separate records, joined by “and”; a condition that tells them apart may be missing. Equal entries are not always repeated."}
{"tested_on": "Plasmodium falciparum", "assay": "GSK_TCMDC: Inhibition of Plasmodium falciparum 3D7 in whole red blood cells, using parasite LDH activity as an index of growth. Test compounds present at 2uM", "type": "functional"}
{"compound": "NC(=O)c1ccc2[nH]cc(C3CCN(CC4CCC(NC(=O)/C=C/c5ccc(Cl)c(Cl)c5)CC4)CC3)c2c1", "note": "(centres undefined)", "Inhibition": "100%"}
{"compound": "CCC(C)CN1CCC(N(C)c2cc(NC(=O)c3cccc(C)c3)ccn2)CC1.O=C(O)C(F)(F)F", "note": "(centres undefined)", "Inhibition": "93%"}
{"compound": "Cc1[nH]c2ccc(O)cc2c1C1CCN(CC2CCC(NC(=O)/C=C/c3ccc(Cl)c(Cl)c3)CC2)CC1", "note": "(centres undefined)", "Inhibition": "100%"}
{"compound": "CC[C@H]1CN2CC[C@H]1C[C@H]2[C@H](O)c1cc(-c2ccc(C)cc2)nc2ccc(OC)cc12.Cl", "Inhibition": "99%"}
{"compound": "CC(Cc1ccc(OCCCCOc2ccccc2)cc1)NCCc1ccccc1Cl", "note": "(centres undefined)", "Inhibition": "97%"}
{"compound": "CC(C)CNCc1ccc(-c2cccc(CN(C(=O)Nc3ccccc3)C3CCN(Cc4ccccc4)CC3)c2)cc1.O=C(O)C(F)(F)F", "Inhibition": "100%"}
{"compound": "COc1ccc(CN2CCN(CCOC(c3ccccc3)c3ccccc3)CC2)c(O)c1", "Inhibition": "96%"}
{"compound": "Cc1cc(-c2ncc[nH]2)ccc1-c1ccc(C(=O)N2CCc3cc4c(cc32)C2(CCN(C)CC2)CO4)cc1.Cl", "Inhibition": "100%"}
{"compound": "O=C(/C=C/c1c(Cl)cccc1Cl)NC1CCC(CN2CCC(c3c[nH]c4ccccc34)CC2)CC1", "note": "(centres undefined)", "Inhibition": "93% and 100%"}
{"compound": "Cc1cc(N(C)C2CCN(C)CC2)nc(Nc2ccc(Cl)cc2)n1", "Inhibition": "98%"}
{"compound": "O=C(/C=C/c1ccccc1Cl)NC1CCC(CN2CCC(c3c[nH]c4ccccc34)CC2)CC1", "note": "(centres undefined)", "Inhibition": "100% and 99%"}
{"compound": "C=C[C@H]1CN2CC[C@H]1C[C@H]2[C@H](O)c1cc(/C=C/c2ccc(F)cc2)nc2ccc(OC)cc12.Cl", "Inhibition": "99%"}
{"compound": "CC(Cc1ccc(S(=O)(=O)N(C(C)C)C(C)C)cc1)NCC(O)c1cccc(C(F)(F)F)c1.Cl", "note": "(centres undefined)", "Inhibition": "96%"}
{"compound": "CC[C@H]1CN2CC[C@@H]1C[C@H]2[C@H](O)c1cc(N2CCC(C)CC2)nc2ccc(OC)cc12", "Inhibition": "99%"}
{"compound": "Cc1cc(N)nc2cc(CNCCc3ccccc3Br)ccc12.Cl", "Inhibition": "100%"}
{"compound": "Cc1ccc(CC(C)NCC(O)c2cccc(Cl)c2)cc1F.Cl", "note": "(centres undefined)", "Inhibition": "95%"}
{"compound": "C/C=C1\\CN2CC[C@H]1C[C@H]2[C@H](O)c1ccnc2ccc(OC)cc12", "Inhibition": "100%"}
{"compound": "O=C(NCc1ccccc1)c1nn(CCCN2CCC3(CC2)C(=O)NCN3c2ccccc2)cc1-c1ccc(Cl)c(Cl)c1", "Inhibition": "88%"}
{"compound": "CCOc1ccc2nccc([C@@H](O)[C@@H]3C[C@@H]4CCN3C[C@@H]4CC)c2c1.Cl", "note": "[ETHYLHYDROCUPREINE HYDROCHLORIDE]", "Inhibition": "98%"}
{"compound": "CCCCCC(C)C(C)c1cc(O)c2c(c1)OC1(C(C)C)CC(O)C(C)C2C1", "note": "(centres undefined)", "Inhibition": "93%"}
{"compound": "C=C[C@H]1CN2CC[C@H]1C[C@H]2[C@H](O)c1ccnc2ccccc12", "note": "[CINCHONIDINE]", "Inhibition": "100%"}
{"compound": "CC(C)CNCc1cccc(-c2ccc(CN(C(=O)Nc3ccccc3)C3CCN(Cc4ccccc4)CC3)cc2)c1.O=C(O)C(F)(F)F", "Inhibition": "100%"}
{"compound": "CC(=O)N(Cc1ccccc1-c1cccc(CNCc2ccc3c(c2)OCO3)c1)C1CCN(Cc2ccccc2)CC1.O=C(O)C(F)(F)F", "Inhibition": "85%"}
{"compound": "Oc1ccc(Cl)cc1CN1CCC(CCOC(c2ccccc2)c2ccc(Cl)cc2)CC1", "note": "(centres undefined)", "Inhibition": "98%"}
{"compound": "CCN1CCC2(c3cccc(OC)c3)Cc3nc4ccccc4c(-c4ccccc4)c3CC2C1", "note": "(centres undefined)", "Inhibition": "99%"}
{"compound": "CS(=O)(=O)Nc1ccc2[nH]cc(C3CCN(CC4CCC(NC(=O)/C=C/c5ccc(Cl)c(Cl)c5)CC4)CC3)c2c1", "note": "(centres undefined)", "Inhibition": "100%"}
{"compound": "COC(=O)c1ccc(CC(C)NCC(O)c2ccc3ccc4ccccc4c3c2)cc1.O=C(O)/C=C/C(=O)O", "note": "(centres undefined)", "Inhibition": "100%"}
{"compound": "Oc1ccc(Cl)cc1CN1CCC(CCOC(c2ccccc2)c2ccccc2)CC1", "Inhibition": "98%"}
{"compound": "O=C(/C=C/C=C/c1ccccc1)NC1CCC(CN2CCC(c3c[nH]c4ccccc34)CC2)CC1", "note": "(centres undefined)", "Inhibition": "100%"}
{"compound": "CCCN(CCC)CCOC(=O)C(OCC)(c1ccccc1)c1ccccc1", "Inhibition": "97%"}
{"compound": "Cc1[nH]c2ccccc2c1C1=CCN(CC2CC2C(=O)c2ccccc2)CC1", "note": "(centres undefined)", "Inhibition": "95%"}
{"compound": "Cc1[nH]c2cc(Cl)ccc2c1C1=CCN(CCCCC2(C)C(=O)Nc3c(F)cccc32)CC1", "note": "(centres undefined)", "Inhibition": "90%"}
{"compound": "Cc1ccc(CC(C)NCC(O)c2cccc([N+](=O)[O-])c2)cc1", "note": "(centres undefined)", "Inhibition": "97%"}
{"compound": "CN1CCN(c2ccc3[nH]c(-c4ccc5[nH]c(-c6ccc(O)cc6)nc5c4)nc3c2)CC1.Cl.O", "Inhibition": "99%"}
{"compound": "CO/C=C(/C(=O)OC)c1ccccc1Oc1cc(Oc2ccccc2C#N)ncn1", "note": "[AZOXYSTROBIN]", "Inhibition": "98%"}
{"compound": "CC(C)CNCc1cccc(-c2cccc(CN(C(=O)c3cccs3)C3CCN(Cc4ccccc4)CC3)c2)c1.O=C(O)C(F)(F)F", "Inhibition": "90%"}
{"compound": "Br.COC(=O)c1ccc(CC(C)NCC(O)c2cccc(OC(F)(F)F)c2)cc1", "note": "(centres undefined)", "Inhibition": "98%"}
{"compound": "N#Cc1ccc(N(CC(=O)NCCc2ccc(F)cc2)CC2CC2)c2ccccc12.O=C(O)C(F)(F)F", "Inhibition": "91%"}
{"compound": "Cc1ccc(CC(C)NCC(O)c2cccc(C(F)(F)F)c2)c(C)c1.Cl", "note": "(centres undefined)", "Inhibition": "99%"}
